# BAZ2B block = blocks human BAZ2B. Q9UIF8. AlphaScreen BAZ2B-H3K14Ac peptide displacement. Potency, µM (titrated, usually from 114 µM), usual class: inhibitors. hit rate 4.4% among 360,000; further: nearly all actives have a fitted effect of over 60% in size
#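 Complex of BAZ2B and biotin-H3K14Ac (50 nM apiece) forms over 30 min at RT, then faces library compounds up to 110 uM for another 30 min; AlphaScreen beads added, 20 min dark incubation, luminescence read.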
# Sfp PPTase inh = Sfp phosphopantetheinyl transferase inhibition. Q9F4F7. Biochemical Sfp PPTase activity, qHTS. Potency, µM, hits mostly inhibitors. hit rate 3.5% among 310,000. AID 1490;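 further: the enzyme is Sfp with the accession as filed and its product quenches rhodamine fluorescence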
#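 Buffer: 50 mM Hepes-Na pH 7.6, 10 mM MgCl2, 0.01% Nonidet P-40, 0.01% BSA. Enzyme 15 nM, pre-exposed to compound 15 min; substrates then added and fluorescence change tracked over 30 min.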
# HP1b binding inh = blocks HP1-beta chromodomain binding to methylated histone tails | P83916 | AlphaScreen HP1-beta / biotin-H3K9me3 peptide binding | hit rate 0.56% among 390,000 | Potency, µM (series often up to 114 µM), hits mostly inhibitors; further: nearly all actives have a fitted effect of over 70% in size
# Target sequence (P83916 whole entry, looked up): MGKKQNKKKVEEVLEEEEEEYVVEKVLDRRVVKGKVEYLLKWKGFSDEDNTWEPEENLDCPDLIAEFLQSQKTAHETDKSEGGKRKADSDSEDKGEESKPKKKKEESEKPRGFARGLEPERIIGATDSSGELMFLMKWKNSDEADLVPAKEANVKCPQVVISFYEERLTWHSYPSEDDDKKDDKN
#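 HP1-beta protein (50 nM final) preincubated 30 min at room temperature with biotinylated H3(1-18)K9me3 peptide (50 nM) in PBS pH 7.4, 0.01% Tween-20, then compound added for 30 min. AlphaScreen streptavidin donor/nickel chelate acceptor beads (10 ug/mL final), 30 min dark, luminescence read.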
# G9a inh = inhibitors of human histone lysine methyltransferase G9a; Potency, µM (top dose mostly 102 µM), usual class: inhibitors; AID 504332; Q96KQ7; G9a H3K9 monomethylation, AlphaScreen, 2 h; hit rate 8.8% among 350,000; further: nearly all actives have a fitted effect of over 75% in size
# Target sequence (Q96KQ7 913-1193 limits assumed): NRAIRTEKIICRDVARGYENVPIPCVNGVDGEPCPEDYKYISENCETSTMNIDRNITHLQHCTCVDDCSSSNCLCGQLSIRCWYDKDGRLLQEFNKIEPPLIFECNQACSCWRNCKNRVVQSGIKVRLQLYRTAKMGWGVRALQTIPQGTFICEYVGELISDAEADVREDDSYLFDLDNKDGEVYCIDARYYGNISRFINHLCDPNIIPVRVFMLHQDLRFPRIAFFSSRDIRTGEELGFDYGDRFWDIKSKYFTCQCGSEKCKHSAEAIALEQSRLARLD
#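 Step 1: enzyme (final 20 nM) with compound, 15 min RT. Step 2: substrate peptide 500 nM and SAM 20 uM, 2 h RT. Step 3: anti-H3K9me1 antibody and AlphaScreen beads, 10 min, then plate read.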
# JMJD2A Tudor = JMJD2A Tudor domain (human) inhibition; O75164; AlphaScreen JMJD2A-Tudor / H3K4me3 peptide binding; Potency, µM (series often up to 114 µM), usual class: inhibitors; hit rate 4.4% among 390,000; further: nearly all actives have a fitted effect of over 50% in size
# Hits are given with their value; 0 = inactive; ? = inconclusive; - = no result given; ! = a repeat was not active; [ ] = another dose, or the depositor's remark. A selection: hits, their analogues and other compounds. The true share with any hit is near 12%. The call rests on the fitted dose curve; in most records, active means well fitted curve in the direction sought with a large enough effect; inconclusive means small, poorly fitted or top-dose-only effect, or another doubt; inactive means no such curve, though single readings can be large; an effect the other way counts as inactive or inconclusive.
SMILES,BAZ2B block,Sfp PPTase inh,HP1b binding inh,G9a inh,JMJD2A Tudor
O=C(NC(NC(=S)Nc1ccccc1C(=O)O)C(Cl)(Cl)Cl)c1ccco1 (stereo not drawn),0,39.8µM,0,10µM,79.4µM
C[C@](N)(C(=O)O)c1ccc(-c2nn[nH]n2)cc1,-,28µM,-,-,-
O=C1[C@H]2[C@@H](C(=O)N1c1cc(Cl)cc(Cl)c1)[C@]1(C(=O)Nc3ccccc31)N1CCC[C@@H]21,?,0,0,?,0
O=C1/C(=C/c2cccnc2)CCC/C1=C\c1cccnc1,0,0,0,0,0
CCOc1cc(/C=C2\C(=O)N(c3cccc(C(F)(F)F)c3)C(=O)c3ccccc32)ccc1O,?,0,?,?,?
Cn1c(=S)c2[nH]c(SCCN3CCCC3)nc2n(C)c1=O,?,40µM,0,0,?
COc1cccc(S(=O)(=O)NCc2ccc(C(=O)NCc3ccco3)cc2)c1,0,?,0,44.7µM,0
CN1c2ccccc2N(C)C1(C)c1cccc2ccccc12,?,?,?,1.4µM,45µM
CCOc1cc2[nH]c(=S)n(Cc3ccc(C(=O)O)cc3)c(=O)c2cc1OCC,0,0,0,17.8µM,?
CCN1CCN(CCCNC(=O)c2ccc3c(c2)NC(=O)/C(=C\c2cccc(C)c2)S3)CC1,?,35µM,0,35µM,?
CCOC(=O)C1CCN(c2nc(N)c3c(N)nc(SCC(=O)O)cc3c2C#N)CC1,39.8µM,6.31µM,17.8µM,8.91µM,0[11.4 µM]
COc1ccccc1CNC(=O)C1CC2Cn3c(nc4cc5ccccc5cc43)C2N1C (stereo not drawn),0,-,0,0[2.33 µM],0
CC#C[C@]1(O)CC[C@H]2[C@@H]3CCC4=CC(=O)CCC4=C3[C@@H](c3ccc(N(C)C)cc3)C[C@@]21C,13µM,0,?,9.5µM!,16µM
Cc1[nH]c2ccccc2c1C(c1ccncc1)N1CCC(C)CC1 (stereo not drawn),0,0,0,28µM,?
O=C(CSc1nnc(NC(=O)C2CC2)s1)NCc1ccccc1,0,0,0,0,0
COC(CNC(=O)C1CCN(C(=O)c2cc3oc(C)cc3n2Cc2c(F)cccc2Cl)CC1)OC,0,45µM,0,32µM,0
COc1cc2c(=O)n(Cc3ccccc3)c(=O)n(CC(=O)NCCc3ccccc3)c2cc1OC,0,?,0,0[12.7 µM],0
Cc1cccc(C)c1OCCn1c(C2CC(=O)N(c3cccc(Cl)c3)C2)nc2ccccc21 (stereo not drawn),0,-,0,0,0
CCC(=O)c1c[nH]c(C(=O)NCc2cccs2)c1,0,0,0,0[12.7 µM],0
Fc1ccccc1-c1n[nH]c(=S)n1C1CC1,0,0,-,8.9µM,-
CCCCn1c(=O)[nH]c(=O)c2c1nc(-c1cc(Br)c(OCC)c(OC)c1)n2C,0,0,0,0,0
CCOC(=O)C1CCCCN1Cc1cccc(C(F)(F)F)c1 (stereo not drawn),?,0,0,?,?
S=C(NCc1ccc(Cl)cc1)Nc1ccc(Cl)cc1Cl,0,0,0,0,0
CC1(C)Cc2c(sc3nc(=S)[nH]c(N)c23)CO1,0,25µM,-,-,-
O=C(NC1CCCCC1)C1CCN(c2nnnn2-c2ccccc2)CC1,0,0,0,0,0
SMILES,BAZ2B block,Sfp PPTase inh,HP1b binding inh,G9a inh,JMJD2A Tudor
CC1(C)CC2CC(C)(CN2Cc2cccc([N+](=O)[O-])c2)C1 (stereo not drawn),?,?,?,-,20µM
N#Cc1ccccc1Sc1ccccc1C(=O)Nc1ccc2ccccc2c1,0,0,0,0,0
OCCOCCN1CCN(Cc2cccc(Oc3ccccc3)c2)CC1,-,0,-,-,-
C=CCOc1ccccc1CNc1cccc(F)c1,0,0,0,0,0
COc1ccc(-c2nnc(SCC(=O)c3cccs3)n2-c2ccc(Cl)cc2)cc1,0,0,0,?,0
COc1ccc(OC)c(N=C2SCCCN2C(=O)c2ccc(N3C(=O)CCC3=O)cc2)c1,0,-,-,0[0.501 µM],-
CNc1ccc(Br)cc(C(=O)/C=C/c2ccc3c(c2)OCO3)c1=O,39.8µM,17.8µM,?,10µM,39.8µM
